Consider 31 compounds from ChEMBL document CHEMBL1157539, “Thousands of chemical starting points for antimalarial lead identification” (Nature, 2010).

What all share (type): functional
In assay [1] the test system is Plasmodium falciparum. The experiment in a line: GSK_TCMDC: Inhibition of Plasmodium falciparum 3D7 in whole red blood cells, using parasite LDH activity as an index of growth. Test compounds present at 2uM.
Assay [2] relates to Plasmodium falciparum. The assay is described as follows: GSK_TCMDC: Inhibition of Plasmodium falciparum Dd2 in whole red blood cells, using parasite LDH activity as an index of growth. Test compounds present at 2uM.
A further assay concerns HepG2. The assay is described as follows: GSK_TCMDC: Percent inhibition of human HepG2 cell line. Test compounds present at 10uM.

As to `COc1cc(NC(=O)C(c2ccc(Cl)cc2)C(C)C)cc(OC)c1OC` (stereo not drawn), the Inhibition – broadly, the relative decrease from the control value, in per cent – with Plasmodium falciparum [1] is recorded as 100%; in the assay on Plasmodium falciparum [2] it was 100%; in the assay with HepG2, 10%.

As for `Cl.c1ccc(Oc2cccc(Nc3ccnc4ccccc34)c2)cc1`, the results for the Inhibition with Plasmodium falciparum [1], in the assay with Plasmodium falciparum [2] and in the assay on HepG2 were 95%, 14% and 48%, respectively.

Consider `O=C(NC1CC1)c1ccc(N2CCC(Oc3ccc(F)cc3)CC2)nc1`, for which the Inhibition in the assay on Plasmodium falciparum [1] is 89%; in the assay with Plasmodium falciparum [2], 79%; with HepG2, 0%.

Take `Cc1ccccc1C1CCN(c2ccc(NC(=O)c3ccc(Cl)nc3)cc2)CC1.O=C(O)C(F)(F)F`: the Inhibition in the assay on Plasmodium falciparum [1] is recorded as 92%; in the assay with Plasmodium falciparum [2] it was 82%; in the assay on HepG2 it was 43%.

On to `COc1ccc(CCN(C)CCOc2ccc(NC(=O)c3cccc4c(=O)c5cc(SC)ccc5[nH]c34)cc2)cc1OC`, for which the Inhibition in the assay with Plasmodium falciparum [1] worked out at 97%; with Plasmodium falciparum [2], 82%; with HepG2, 52%.

Turning to `Cc1nc2ccc([N+](=O)[O-])cc2c(=O)n1OCc1ccccc1`, the values for the Inhibition with Plasmodium falciparum [1], with Plasmodium falciparum [2] and in the assay on HepG2 were 98%, 0% and 2%, respectively.

Turning to `Cc1cccc2nc(-c3cccc(-c4cccc(NC(=O)c5ccc(C(N)=O)cc5)c4)c3)[nH]c12`, the Inhibition with Plasmodium falciparum [1] was found to be 100%; with Plasmodium falciparum [2] it was 34%; in the assay on HepG2 it was 25%.

As for `Cc1cc(=O)[nH]c(-n2nc(C)cc2NC(=O)C2(c3ccc(Cl)cc3)CCCC2)n1`, the Inhibition turned out to be 96% with Plasmodium falciparum [1], 97% with Plasmodium falciparum [2] and 30% in the assay with HepG2.

`COc1ccc(OC)c(-c2ccc(=O)n(CC(=O)Nc3cccc4ccccc34)n2)c1`: the Inhibition is reported as 100% with Plasmodium falciparum [1], 95% with Plasmodium falciparum [2] and 0% in the assay with HepG2.

Take `CCN1CCC(N(CCCCCCCCc2ccc(C(F)(F)F)cc2)C(=O)Cn2c(CCc3cccc(F)c3F)cc(=O)c3ccccc32)CC1.O=C(O)C(O)C(O)C(=O)O`: the Inhibition is recorded as 88% in the assay with Plasmodium falciparum [1], 65% in the assay on Plasmodium falciparum [2] and 89% in the assay with HepG2.

As to `Nc1nc(N)c2c(CCc3ccc4ccccc4c3)cccc2n1`, the Inhibition with Plasmodium falciparum [1] worked out at 100%; in the assay with Plasmodium falciparum [2], 6%; in the assay on HepG2, 56%.

As for `CC(=O)Nc1ncc(C(=O)Nc2cccc(-c3ccc(-c4nc5cc(C(F)(F)F)ccc5[nH]4)s3)c2)s1`, the Inhibition came out at 100% in the assay with Plasmodium falciparum [1], 99% in the assay with Plasmodium falciparum [2] and 90% with HepG2.

As for `Fc1ccc2[nH]c(-c3ccccc3)nc2c1CN1CCC(N2CCCC2)CC1.O=CO`, the Inhibition with Plasmodium falciparum [1] turned out to be 100%; with Plasmodium falciparum [2], 30%; with HepG2, 2%.

As for `Cl.Cn1ccnc1S(=O)(=O)CCNCc1ccc(-c2ccc3ncnc(Nc4ccc(OCc5cccc(F)c5)c(Cl)c4)c3c2)o1`, the Inhibition in the assay with Plasmodium falciparum [1] is 100%; with Plasmodium falciparum [2], 94%; in the assay with HepG2, 0%.

On to `Oc1cc2c(cc1CN1CCN(Cc3ccc(Cl)s3)CC1)CCC2`, for which the Inhibition with Plasmodium falciparum [1] came to 98%; with Plasmodium falciparum [2], 76%; in the assay on HepG2 it was 7%.

For the compound `CCN(CCCN1CCCCC1)c1cc(C)nc(Nc2ccc(C)cc2C(F)(F)F)n1.O=C(O)C(F)(F)F`, the figures for the Inhibition with Plasmodium falciparum [1], in the assay on Plasmodium falciparum [2] and in the assay on HepG2 were 100%, 35% and 23%, respectively.

For the compound `CCOc1cc(Cc2cnc(N)nc2N)cc(OCC)c1OCC`, the Inhibition with Plasmodium falciparum [1] is reported as 97%; with Plasmodium falciparum [2], 0%; in the assay on HepG2, 0%.

Take `CC(C)c1ccc(C(NC(=O)C2CCCCC2)c2ccc3cccnc3c2O)cc1` (stereo not drawn): the Inhibition in the assay on Plasmodium falciparum [1] is listed as 89%; in the assay with Plasmodium falciparum [2], 70%; with HepG2, 46%.

Regarding `COc1ccc2nccc(N3CCC(SCCNCc4ccc5c(n4)NC(=O)CO5)C3)c2n1.Cl` (stereo not drawn), the Inhibition was found to be 100% with Plasmodium falciparum [1], 9% with Plasmodium falciparum [2] and 30% with HepG2.

On to `CC(C)(C(=O)NCCC1CCN(CCCCCNC(=O)/C=C/c2ccc(Cl)c(Cl)c2)CC1)c1ccc(Cl)cc1`, for which the values for the Inhibition in the assay with Plasmodium falciparum [1], in the assay with Plasmodium falciparum [2] and in the assay with HepG2 were 89%, 33% and 92%, respectively.

As to `CCCCNc1ccc(C(=O)NC2CCN(C[C@H](O)c3ccnc4ccc(OC)cc34)CC2)cc1`, the Inhibition turned out to be 90% in the assay with Plasmodium falciparum [1], 64% in the assay on Plasmodium falciparum [2] and 12% with HepG2.

Take `COc1cc(Cc2cnc(N)nc2N)cc(OCCCCC2SC(=O)NC2=O)c1Br` (stereo not drawn): the values for the Inhibition with Plasmodium falciparum [1], with Plasmodium falciparum [2] and with HepG2 were 94%, 0% and 15%, respectively.

For `COC(=O)c1ccc(C(=O)NCCCCN2CCC(c3ccc4c(c3OC)CCCC4)CC2)cc1-c1ccc(C(F)(F)F)cc1`, the Inhibition in the assay on Plasmodium falciparum [1] stood at 93%; in the assay on Plasmodium falciparum [2], 19%; with HepG2 it was 24%.

For `CC(C)c1ccc(CN2CCC(CNC(=O)c3cc(-c4cccc(Cl)c4)cs3)C2)cc1.O=C(O)C(F)(F)F` (stereo not drawn), the Inhibition is given as 99% in the assay with Plasmodium falciparum [1], 43% with Plasmodium falciparum [2] and 42% in the assay on HepG2.

As to `Cc1cccc2nc(-c3ccc(-c4cccc(CNCC5CCCO5)c4)s3)[nH]c12.O=C(O)C(F)(F)F` (stereo not drawn), the Inhibition with Plasmodium falciparum [1] amounted to 93%; in the assay with Plasmodium falciparum [2] it was 11%; in the assay with HepG2 it was 26%.

Take `COC(=O)c1cc(OC)c(OC)cc1NC(=O)NC12CC3CC(CC(C3)C1)C2`: the Inhibition is on record as 94% in the assay on Plasmodium falciparum [1], 3% in the assay on Plasmodium falciparum [2] and 6% in the assay on HepG2.

In the case of `N#Cc1cc(C(=O)c2cc(Cl)ccc2O)cn(-c2cccc(C(F)(F)F)c2)c1=O`, the Inhibition worked out at 87% with Plasmodium falciparum [1], 7% in the assay on Plasmodium falciparum [2] and 0% in the assay on HepG2.

Consider `Nc1cc(/C=C/c2ccc([N+](=O)[O-])s2)nc2ccccc12`, for which the Inhibition in the assay on Plasmodium falciparum [1] was determined as 98%; with Plasmodium falciparum [2] it was 48%; in the assay on HepG2, 89%.

With `CCCCOC(=O)[C@H](CCC)NC(=O)c1ccc(NS(=O)(=O)c2ccc3nc(N)[nH]c(=O)c3c2)cc1`, the values for the Inhibition in the assay with Plasmodium falciparum [1], in the assay on Plasmodium falciparum [2] and in the assay with HepG2 were 99%, 3% and 66%, respectively.

As to `CN1CCC(NCc2ccc(-c3cccc(S(=O)(=O)NCC4CCCO4)c3)cc2)CC1.O=C(O)C(F)(F)F` (stereo not drawn), the results for the Inhibition with Plasmodium falciparum [1], in the assay on Plasmodium falciparum [2] and in the assay with HepG2 were 90%, 0% and 8%, respectively.

As to `c1ccc2cc3c(Nc4ccc(N5CCCCC5)cc4)ccnc3cc2c1`, the figures for the Inhibition with Plasmodium falciparum [1], in the assay on Plasmodium falciparum [2] and in the assay on HepG2 were 100%, 36% and 21%, respectively.
